Screening results as filed in PubChem.
TEAD-YAP inh = TEAD-YAP interaction inhibition; hit rate 1.4% among 640,000; inhibition, % at 9.12 µM; HEK-TIYL cells, TEAD-Gal4/YAP UAS-luciferase luminescence; AID 1259422; in the data active = inhibition above about 32%;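 also: 0% = median of test compound wells and 100% = reference inhibitor wells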
MITF inh = inhibitors of human MITF; O75030; AlphaScreen MITF homodimerization, bead proximity signal; inhibition, % at 2.6 µM; hit rate 0.91% among 650,000; AID 1259374; in the data active = inhibition above about 50%;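 also: 0% = vehicle wells with protein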
Target sequence (O75030 whole entry, looked up): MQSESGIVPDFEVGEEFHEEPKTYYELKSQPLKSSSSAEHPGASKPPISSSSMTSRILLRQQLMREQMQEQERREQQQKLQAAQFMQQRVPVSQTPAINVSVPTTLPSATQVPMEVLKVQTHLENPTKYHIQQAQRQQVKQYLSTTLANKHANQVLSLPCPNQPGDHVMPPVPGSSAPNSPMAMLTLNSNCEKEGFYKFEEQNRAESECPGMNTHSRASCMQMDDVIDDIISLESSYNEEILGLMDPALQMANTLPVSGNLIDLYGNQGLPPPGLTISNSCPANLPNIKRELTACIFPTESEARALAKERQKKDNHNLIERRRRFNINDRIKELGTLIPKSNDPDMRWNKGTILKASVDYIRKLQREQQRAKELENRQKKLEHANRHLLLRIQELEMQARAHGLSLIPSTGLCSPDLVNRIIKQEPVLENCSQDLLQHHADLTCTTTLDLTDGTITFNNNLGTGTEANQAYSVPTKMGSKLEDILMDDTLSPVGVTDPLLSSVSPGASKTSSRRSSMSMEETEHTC
FBW7 activator = human FBW7 E3 ligase activation, primary screen; hit rate 0.13% among 650,000; normalized activity (activation), % at 26.1 µM; AlphaScreen FBW7–phospho-cyclin E peptide binding, activator screen; Q969H0; in the data active = normalized activity above about 1.9%;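 also: purified mutant Fbw7 with reduced substrate affinity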
GPR151 activ = activates the human receptor GPR151; activation, % at 11.2 µM; hit rate 1% among 650,000; Q8TDV0; AID 1508602; PathHunter beta-arrestin GPR151 cells, luminescence; in the data active = activation above about 4.9%;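 also: 0% = median of compound wells and 100% = cells with positive control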
GPR151 conf act = confirmation of human GPR151 activators; shares compounds with GPR151 activ; GPR151 PathHunter beta-arrestin cells, luminescence, 90 min; % of EA-reagent control over plate median; activation, % at 11.2 µM; 6,700 tested, under 10 active; AID 1508609;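 active = mean percent activation across replicates above the confirmation screen cutoff of 4.91%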
GPR119 ag = counter-screen for GPR151 activators: effect on human GPR119 | shares compounds with GPR151 activ | GPR119 PathHunter beta-arrestin cells, luminescence, 90 min; 0 = compound-well median, 100 = enzyme-acceptor control | activation, % at 11.2 µM | hit rate 0.3% among 6,700;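 active = mean percent activation in the counterscreen above 29.09%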;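 also: counterscreen on off-target GPR119 to flag nonselective hits from the GPR151 activator screen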
Numbers without * were called inactive. An excerpt weighted towards active compounds, which were near 3.5% of everything screened.

Results for Cc1nn(C)c(C)c1-c1cccc(C(N)=O)c1 ?
TEAD-YAP inh: 0; MITF inh: -5; FBW7 activator: 0; GPR151 activ: 0

How did O=C(NC1CCCCC1)c1cccc(N2CCCC2=O)c1 do in these assays?
TEAD-YAP inh: 14; MITF inh: 3; FBW7 activator: 0; GPR151 activ: 0

How did Cc1cccc(NC(=O)NCCOc2ccc3nnc(-c4ccccc4)n3n2)c1C do in these assays?
TEAD-YAP inh: 0; MITF inh: 3; FBW7 activator: 0; GPR151 activ: 0

How did CCc1cccc(CC)c1NC(=O)C1CC(=O)N(c2ccccc2OC)C1 (stereo not drawn) do in these assays?
TEAD-YAP inh: -4; MITF inh: -1; FBW7 activator: 0; GPR151 activ: 8.6*; GPR151 conf act: 0; GPR119 ag: 12

What do the screens show for `Cc1ccccc1NC(=S)N(Cc1cccc(Br)c1)CC1CCC(C(=O)O)CC1` (stereo not drawn)?
TEAD-YAP inh: 0; MITF inh: -1; FBW7 activator: 0; GPR151 activ: 7.6*; GPR151 conf act: -1; GPR119 ag: -2

Results for Cc1cc(N2CCN(C(=O)c3ccc(Cl)cc3Cl)CC2)c(F)cc1[N+](=O)[O-] ?
TEAD-YAP inh: 6; MITF inh: 2; FBW7 activator: 0; GPR151 activ: 6.8*; GPR151 conf act: 1; GPR119 ag: 6

Results for CNS(=O)(=O)c1cccc(C(=O)OCC(N)=O)c1 ?
TEAD-YAP inh: 1; MITF inh: 0; FBW7 activator: 0; GPR151 activ: 8.8*; GPR151 conf act: 0; GPR119 ag: -1

What do the screens show for `COc1ccc(C(=O)Nc2nnc(C(C)(C)C)s2)cc1[N+](=O)[O-]`?
TEAD-YAP inh: -13; MITF inh: -6; FBW7 activator: 0; GPR151 activ: 7.3*; GPR151 conf act: -2; GPR119 ag: -18

Results for Cc1cc(-c2n[nH]c(=S)n2-c2ccccc2)nn1C ?
TEAD-YAP inh: 9; MITF inh: 21; FBW7 activator: 0; GPR151 activ: 18*; GPR151 conf act: 0; GPR119 ag: 2

What do the screens show for `CCN(CC)S(=O)(=O)c1ccc(C(=O)Nc2nnc(-c3ccc(OC)cc3)o2)cc1`?
TEAD-YAP inh: 4; MITF inh: 20; FBW7 activator: 0; GPR151 activ: 5.3*; GPR151 conf act: 0; GPR119 ag: -2

How did COC(=O)C1=C(C)N(C)C(=O)NC1c1ccc(Br)cc1 (stereo not drawn) do in these assays?
TEAD-YAP inh: 11; MITF inh: 9; FBW7 activator: 0; GPR151 activ: 5.2*; GPR151 conf act: 0; GPR119 ag: -4

How did FC(F)(F)c1ccc(Cn2cnc3c(NC4CCN(Cc5ccccc5)CC4)nc(Cl)nc32)cc1 do in these assays?
TEAD-YAP inh: 20; MITF inh: 4; FBW7 activator: 0; GPR151 activ: 1

Results for CCN(CCO)C(=O)CCN1C(=O)/C(=C/c2cccc(Br)c2)SC1=S ?
TEAD-YAP inh: -3; MITF inh: 0; FBW7 activator: 0; GPR151 activ: -2

What do the screens show for `O=C(NC(Cc1c[nH]c2ccccc12)C(=O)Nc1ccccc1)Oc1ccccc1` (stereo not drawn)?
TEAD-YAP inh: 10; MITF inh: 6; FBW7 activator: 0; GPR151 activ: 1

Results for Cc1cccc(OCC(=O)Nc2ccc(S(=O)(=O)Nc3c(C)cc(C)cc3C)cc2)c1 ?
TEAD-YAP inh: 5; MITF inh: 15; FBW7 activator: 0; GPR151 activ: 0

What do the screens show for `OC(COCc1ccc(Cl)cc1)CN1CCCC1` (stereo not drawn)?
TEAD-YAP inh: -9; MITF inh: 16; FBW7 activator: 0; GPR151 activ: 1

How did COc1ccc(C2Nn3c(C)nnc3SC2C(=O)N2CCCC2)cc1Br (stereo not drawn) do in these assays?
TEAD-YAP inh: 6; MITF inh: 10; FBW7 activator: 0; GPR151 activ: 5.1*; GPR151 conf act: 0; GPR119 ag: -5

What do the screens show for `COc1ccc(OC)c(-c2c3cc(O)c(=O)cc-3oc3cc(O)c(O)cc23)c1`?
TEAD-YAP inh: -1; MITF inh: 107*; FBW7 activator: -1; GPR151 activ: 5.0*; GPR151 conf act: -1; GPR119 ag: 9

Results for CCOCCCNC(=O)c1ccc(N2CCC(Cc3ccccc3)CC2)c([N+](=O)[O-])c1 ?
TEAD-YAP inh: 14; MITF inh: 8; FBW7 activator: 0; GPR151 activ: 0

What do the screens show for `CC(=O)c1c(C)[nH]c(C(=O)OCC(=O)Nc2ccc(Cl)cc2)c1C`?
TEAD-YAP inh: 12; MITF inh: -6; FBW7 activator: 0; GPR151 activ: 2

Results for COC(=O)c1cc(Nc2cccc(F)c2)c2cccc(OC)c2n1 ?
TEAD-YAP inh: 4; MITF inh: -14; FBW7 activator: 0; GPR151 activ: 7.9*; GPR151 conf act: 0; GPR119 ag: -3

Results for CCC(CO)Nc1ccc2ncc(-c3cccc(Br)c3)n2n1 (stereo not drawn) ?
TEAD-YAP inh: 1; MITF inh: -5; FBW7 activator: 0; GPR151 activ: 0

How did O=C1NC(=O)C(=Cc2ccc(OCc3cccc([N+](=O)[O-])c3)c(Cl)c2)C(=O)N1 do in these assays?
TEAD-YAP inh: -47; MITF inh: -16; FBW7 activator: 0; GPR151 activ: 2

How did CS(=O)C1CCCCC1(O)CSc1nc(-c2cccs2)cc(-c2ccccc2)c1C#N (stereo not drawn) do in these assays?
TEAD-YAP inh: 8; MITF inh: 14; FBW7 activator: 0; GPR151 activ: -1

Results for CC(=O)Nc1cc(C(=O)c2ccccc2)ccc1N1CCOCC1 ?
TEAD-YAP inh: 4; MITF inh: -1; FBW7 activator: 0; GPR151 activ: 6.1*; GPR151 conf act: 1; GPR119 ag: -4

How did C=CCn1c(SCC(=O)N2CCOCC2)nnc1-c1ccccc1O do in these assays?
TEAD-YAP inh: -5; MITF inh: 4; FBW7 activator: 1; GPR151 activ: -1

How did COCC(C)NC(=O)C1CC(c2ccc(Cl)cc2)=NO1 (stereo not drawn) do in these assays?
TEAD-YAP inh: -2; MITF inh: -4; FBW7 activator: 0; GPR151 activ: -1

What do the screens show for `CCNC(=O)/C(=C\c1ccc(OC)cc1)NC(=O)c1ccc(Br)cc1`?
TEAD-YAP inh: 6; MITF inh: 11; FBW7 activator: 0; GPR151 activ: 5.1*; GPR151 conf act: 0; GPR119 ag: 3

Results for Cc1cccnc1NC(=O)C(CCS(C)(=O)=O)N1Cc2ccccc2C1=O (stereo not drawn) ?
TEAD-YAP inh: 3; MITF inh: 11; FBW7 activator: 1; GPR151 activ: 0

Results for COc1ccc(-c2ncc(C(=O)NCCN(C(C)C)C(C)C)s2)cc1 ?
TEAD-YAP inh: 4; MITF inh: 14; FBW7 activator: 0; GPR151 activ: 7.8*; GPR151 conf act: 0; GPR119 ag: -6

What do the screens show for `CCCc1cc(=O)[nH]c(SCC(=O)Nc2cc3c(cc2C(C)=O)OCO3)n1`?
TEAD-YAP inh: -4; MITF inh: -7; FBW7 activator: 0; GPR151 activ: 6.3*; GPR151 conf act: 0; GPR119 ag: -4
